Data taken from PubChem BioAssay (NCATS).
Values joined by “and” are separate entries in the source; they are usually repeats but may differ in a detail not shown here. Identical values can stand only once. Inconclusive results are not listed. A structure can be active in one record and inactive in another. Active and inactive are the calls of the source. Calls come from the whole dose curve; as a rule, active = well fitted curve in the direction sought with a large enough effect; inconclusive = small, poorly fitted or top-dose-only effect, or another doubt; inactive = no such curve, though single readings can be large; an effect the other way counts as inactive or inconclusive.

How the values were obtained:
HEK293 = assay: Cytotoxic Profiling of Annotated Libraries Using Quantitative High-Throughput Screening (AID 1296008); conditions: Five cell lines viability, CellTiter-Glo ATP luminescence, 48-72 h; max response: hits give low values; note: nearly all actives have a fitted effect of over 60% in size
Outline: (§1)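 Cytotoxicity was measured as CellTiter-Glo ATP luminescence, read after 10 min at room temperature. Compound treatment of the cells lasted 48 or 72 hr at 37 degrees Celsius in a qHTS format.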

NIH3T3 [1] = assay: as above; conditions: Five cell lines viability, CellTiter-Glo ATP luminescence, 48-72 h; max response: hits give low values
Outline: as §1

MCC-13 = assay: qHTS assay to identify novel small-molecules to repurpose for Merkel cell carcinoma treatment (AID 1296009); conditions: MCC and control cell lines, CellTiter-Glo viability, 72 h; series mostly up to 46 µM; note: nearly all actives have a fitted effect of over 60% in size
Outline: (§2)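 After compound transfer in DMSO, plates were kept 72 hr at 37 degree celsius. Luminescent ATP signal from CellTiter-Glo served as viability measure, normalized against DMSO and no-cell controls.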

MKL-1 = assay: as above; conditions: MCC and control cell lines, CellTiter-Glo viability, 72 h; series mostly up to 46 µM
Outline: as §2

MKL-2 = assay: as above; conditions: MCC and control cell lines, CellTiter-Glo viability, 72 h; series mostly up to 46 µM
Outline: as §2

UISO = assay: as above; conditions: MCC and control cell lines, CellTiter-Glo viability, 72 h; series mostly up to 46 µM
Outline: as §2

WaGa = assay: as above; conditions: MCC and control cell lines, CellTiter-Glo viability, 72 h; series mostly up to 46 µM
Outline: as §2

CASKI = assay: Primary qHTS to identify gynecologic anti-cancer compounds using libraries of approved drugs and bioactive compounds (AID 1345084); conditions: Gynecologic cancer cell panel viability, ATPlite luminescence, 48 h; series mostly up to 57.5 µM; note: nearly all actives have a fitted effect of over 55% in size
Outline: (§3)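 Cells, 1,000 per well, were allowed to settle for 16 h at 37 C before compound addition. Five concentrations were tested for 48 h, and viability was read by ATPlite luminescence after 15 min at room temperature.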

Es-2 = assay: as above; conditions: Gynecologic cancer cell panel viability, ATPlite luminescence, 48 h; series mostly up to 57.5 µM
Outline: as §3

HeLa = assay: as above; conditions: Gynecologic cancer cell panel viability, ATPlite luminescence, 48 h; series mostly up to 57.5 µM
Outline: as §3

HaCat [2] = assay: Cytotoxic Profiling of Annotated Libraries Using Quantitative High-Throughput Screening (AID 1296008); conditions: Five cell lines viability, CellTiter-Glo ATP luminescence, 48-72 h; max response: hits give low values; note: nearly all actives have a fitted effect of over 60% in size
Outline: as §1

KB-3-1 = assay: as above; conditions: Five cell lines viability, CellTiter-Glo ATP luminescence, 48-72 h; max response: hits give low values
Outline: as §1

HACAT [3] = assay: qHTS assay to identify novel small-molecules to repurpose for Merkel cell carcinoma treatment (AID 1296009); conditions: MCC and control cell lines, CellTiter-Glo viability, 72 h; series mostly up to 44.8 µM; note: nearly all actives have a fitted effect of over 60% in size
Outline: as §2

HEK293T [4] = assay: as above; conditions: MCC and control cell lines, CellTiter-Glo viability, 72 h; at 44.8 µM (top of the series) unless noted
Outline: as §2

NIH3T3 [5] = assay: as above; conditions: MCC and control cell lines, CellTiter-Glo viability, 72 h; at 44.8 µM (top of the series) unless noted
Outline: as §2

C33A = assay: Primary qHTS to identify gynecologic anti-cancer compounds using libraries of approved drugs and bioactive compounds (AID 1345084); conditions: Gynecologic cancer cell panel viability, ATPlite luminescence, 48 h; series mostly up to 57.5 µM; note: nearly all actives have a fitted effect of over 55% in size
Outline: as §3

CAOV3 = assay: as above; conditions: Gynecologic cancer cell panel viability, ATPlite luminescence, 48 h; series mostly up to 57.5 µM
Outline: as §3

Hek293T [6] = assay: as above; conditions: Gynecologic cancer cell panel viability, ATPlite luminescence, 48 h, control line for the selectivity index; series mostly up to 57.5 µM
Outline: as §3

JEG-3 = assay: as above; conditions: Gynecologic cancer cell panel viability, ATPlite luminescence, 48 h; series mostly up to 57.5 µM
Outline: as §3

MCC-26 = assay: qHTS assay to identify novel small-molecules to repurpose for Merkel cell carcinoma treatment (AID 1296009); conditions: MCC and control cell lines, CellTiter-Glo viability, 72 h; series mostly up to 46 µM; note: nearly all actives have a fitted effect of over 60% in size
Outline: as §2
% is set by controls: 0 for no effect and ±100 for the full control effect; potency is the fitted concentration of half-maximal effect.

CCN(CC)CCNC(=O)c1ccc2nc(-c3ccccc3)c(-c3ccc(CN4CCC(n5c(=O)[nH]c6ccccc65)CC4)cc3)nc2c1
active: Potency (HEK293) 2.96 µM and 8.2 µM | Potency (NIH3T3 [1]) 10.5 µM | Potency (MCC-13) 8.33 µM | Potency (MKL-1) 1.32 µM | Potency (MKL-2) 1180 nM | Potency (UISO) 16.6 µM | Potency (WaGa) 7.43 µM
inactive: Potency (CASKI) | Potency (Es-2) | Potency (HeLa)

O=C(NC1CCNCC1)c1[nH]ncc1NC(=O)c1c(Cl)cccc1Cl
active: Potency (HEK293) 0.264 µM | Potency (NIH3T3 [1]) 13.2 µM | Potency (MKL-1) 0.372 µM | Potency (MKL-2) 833 nM | Potency (UISO) 1.32 µM

CCCCCCCCCC(=O)N[C@@H](Cc1c[nH]c2ccccc12)C(=O)N[C@H](CC(N)=O)C(=O)N[C@@H](CC(=O)O)C(=O)N[C@@H]1C(=O)NCC(=O)N[C@@H](CCCN)C(=O)N[C@@H](CC(=O)O)C(=O)N[C@H](C)C(=O)N[C@@H](CC(=O)O)C(=O)NCC(=O)N[C@H](CO)C(=O)N[C@@H]([C@@H](C)CC(=O)O)C(=O)N[C@@H](CC(=O)c2ccccc2N)C(=O)O[C@@H]1C
inactive: max response (HaCat [2]) -26.3% | outcome (HaCat [2]) | outcome (KB-3-1) | max response (NIH3T3 [1]) -13.2% | outcome (NIH3T3 [1]) | Potency (HACAT [3]) | outcome (HEK293T [4]) | Potency (MCC-13) | Potency (MKL-1) | Potency (MKL-2) | outcome (NIH3T3 [5]) | Potency (UISO) | Potency (WaGa) | Potency (C33A) | Potency (CAOV3) | Potency (CASKI) | Potency (Es-2) | Potency (HeLa) | Potency (Hek293T [6]) | Potency (JEG-3)

COc1c(OCCCN2CCOCC2)ccc2c3n(c(=NC(=O)c4cnc(N)nc4)nc12)CCN3
inactive: Potency (MKL-1) | activity change, negative = cytotoxicity (CAOV3) -27.2% [at 11.6 µM]
active: Potency (HEK293) 363 nM and 42.2 nM | Potency (KB-3-1) 94.4 nM | Potency (NIH3T3 [1]) 2.88 µM and 59.6 nM | Potency (C33A) 316 nM | Potency (CASKI) 112 nM | Potency (HeLa) 1 µM

Cc1c(C)n(Cc2ccc(-c3ccccc3C(=O)O)cc2)c2ccc(C(=O)N[C@@H](C)c3ccc([N+](=O)[O-])cc3)cc12
active: Potency (MKL-1) 0.372 µM | Potency (MKL-2) 332 nM | Potency (WaGa) 0.469 µM
inactive: max response (HaCat [2]) -4.97% | outcome (HaCat [2]) | max response (KB-3-1) 0.427% and 0.798% | max response (NIH3T3 [1]) -3.87% and -3.64% | Potency (HACAT [3]) | outcome (HEK293T [4]) | Potency (MCC-13) | Potency (MCC-26) | Potency (C33A) | Potency (CASKI) | Potency (Es-2) | Potency (HeLa) | Potency (Hek293T [6]) | Potency (JEG-3)

CN(C)CC(C)(C)CNc1nn2c(-c3ccccc3)nnc2cc1C1CCC1
active: Potency (MKL-1) 0.935 µM | Potency (WaGa) 0.662 µM
inactive: max response (HaCat [2]) -29.4% and -5.55% | max response (KB-3-1) 9% | outcome (KB-3-1) | max response (NIH3T3 [1]) -0.774% | outcome (HEK293T [4]) | Potency (MCC-13) | Potency (MCC-26) | Potency (C33A) | Potency (CASKI) | Potency (Es-2) | Potency (HeLa) | Potency (Hek293T [6]) | Potency (JEG-3)

Cc1cc(C(=O)N2CCN(c3cccc(Cl)c3)CC2)n(-c2ccccc2)n1
active: Potency (HEK293) 526 nM and 1.46 µM | Potency (KB-3-1) 833 nM and 1.64 µM | Potency (UISO) 1.66 µM | Potency (Es-2) 11.2 µM | Potency (HeLa) 8.91 µM
inactive: Potency (CAOV3)

CC(=O)Nc1sc2c(c1-c1nc3ccccc3s1)CNC2
active: Potency (HEK293) 11.8 µM | Potency (KB-3-1) 23500 nM | Potency (UISO) 8.33 µM
inactive: Potency (MCC-13) | Potency (MCC-26) | Potency (C33A) | Potency (CASKI) | Potency (HeLa) | Potency (JEG-3)

O=c1[nH]c(=O)n(C2CCCO2)cc1F (centres undefined)
inactive: max response (HEK293) -0.0583% | outcome (KB-3-1) | Potency (MCC-13) | Potency (MKL-1) | Potency (MKL-2) | Potency (UISO)

Nc1ccc(C(=O)c2cc3c(ccc4ccccc43)[nH]2)cc1
active: Potency (HEK293) 2.96 µM | Potency (KB-3-1) 4180 nM | Potency (WaGa) 8.33 µM

Cc1nc2cnc3ccc(C#Cc4cccnc4)cc3c2n1-c1ccc(C(C)(C)C#N)cc1
active: Potency (HaCat [2]) 1.18 µM | Potency (KB-3-1) 93.5 nM | Potency (NIH3T3 [1]) 0.148 µM

CC1(O)CC(c2nc(-c3ccc4ccc(-c5ccccc5)nc4c3)c3c(N)nccn23)C1 (centres undefined)
active: Potency (NIH3T3 [1]) 16.6 µM | Potency (UISO) 0.662 µM
inactive: max response (HaCat [2]) -1.26% | outcome (HaCat [2]) | Potency (HACAT [3]) | Potency (MCC-13) | Potency (MCC-26) | Potency (C33A) | Potency (CAOV3) | Potency (CASKI) | Potency (Es-2) | Potency (Hek293T [6]) | Potency (JEG-3)

C[C@@]12O[C@@H](C[C@]1(O)CO)n1c3ccccc3c3c4c(c5c6ccccc6n2c5c31)CNC4=O
active: Potency (HEK293) 4.18 µM | Potency (KB-3-1) 372 nM | Potency (NIH3T3 [1]) 1.87 µM | Potency (MCC-26) 18.7 µM | Potency (MKL-1) 1.48 µM | Potency (MKL-2) 52.6 nM | Potency (UISO) 1.66 µM | Potency (WaGa) 0.833 µM

c1ccc2c(CCNc3ccc(Nc4ccncc4)cc3)c[nH]c2c1
active: Potency (HaCat [2]) 11.8 µM | Potency (KB-3-1) 23500 nM | Potency (NIH3T3 [1]) 16.6 µM and 11.6 µM | Potency (MCC-13) 20.9 µM | Potency (MKL-1) 9.35 µM | Potency (MKL-2) 5900 nM | Potency (UISO) 13.2 µM | Potency (WaGa) 7.43 µM
inactive: max response (HaCat [2]) 2.65% | Potency (HeLa) | Potency (JEG-3)
